From PubChem BioAssay
HCMV inh: blocks human cytomegalovirus replication. HFF cells, HCMV-luciferase reporter, 72 h; active compounds read low. activity change, negative = inhibition, % at 57.5 µM. actives 4.5% (n = 410,000). AID 1259415; in the data active = activity change below about -60%; inconclusive = no clear call, values can overlap the other calls; inactive = above about -39%
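Luciferase read-out from HCMV-luciferase-infected HFFs (MOI 1 PFU/cell) 72 h post infection at 37C; compounds added after 16 h cell attachment; activity normalized between buffer-only basal and Salinomycin (10uM) inhibitor controls.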
FMDV antiviral: foot and mouth disease virus antiviral activity | FMDV antiviral cell-based qHTS | Potency, µM (doses to about 57.9 µM), for the others: at the highest dose activity change, negative = inhibition, actives largely listed as inhibitors | actives 1.2% (n = 410,000); calls by dose curve; tested in HEK293T cells; also: read-out not given here; potency is read from the fitted curve at half-maximal effect; nearly all actives have a fitted effect of over 45% in size
MARV entry inh: Marburg virus entry inhibition. Marburg virus pseudotyped entry inhibition, cell reporter. Potency, µM (titrated, usually from 37.8 µM), for the others: at the top dose activity change, negative = inhibition, usual class: inhibitors. actives 1.8% (n = 300,000); calls by dose curve; tested in HEK293 cells; also: potency is read from the fitted curve at half-maximal effect
HCV inh: blocks hepatitis C virus; Huh7.5.1 HCVcc-Cre infection, luciferase reporter, 44 h; actives 3.4% (n = 340,000); Potency, µM (titrated, usually from 41.8 µM), without a hit: at the highest dose activity change, negative = inhibition, most hits filed as inhibitors; active = well fitted inhibition curve with a large enough effect; inconclusive = small, poorly fitted or top-dose-only effect, or another doubt; inactive = no such curve, though single readings can be large or run the other way; also: potency is read from the fitted curve at half-maximal effect
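HCVcc-Cre virus at an moi near 0.5 was added right after compound to cells cultured 4 h from seeding (1,000 cells/well). Luciferase activity was determined 44 h later, 15 min after substrate addition at RT.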
Lassa entry inh: Lassa virus entry inhibition | Potency, µM (series often up to 37.9 µM), for the others: at the top dose activity change, negative = inhibition, most hits filed as inhibitors | Lassa virus pseudotype entry inhibition, cell reporter | AID 540256 | actives 1.2% (n = 300,000); calls by dose curve; tested in HEK293 cells; also: potency is read from the fitted curve at half-maximal effect; nearly all actives have a fitted effect of over 50% in size
An asterisk follows results filed as active; ? = inconclusive; . = not tested or not shown; ! = a repeat was not active; [ ] = dose if it differs, or a comment. An excerpt weighted towards active compounds, which were near 7.9% of everything screened. % is scaled to controls: 0 for no effect and ±100 for the full control effect.

SMILES | HCMV inh | FMDV antiviral | MARV entry inh | HCV inh | Lassa entry inh
COc1cccc(-c2ccc3ncnc(NCc4cccc(C)c4)c3c2)c1 | -86* | -25% | . | . | .
O=C(NNc1cc(Cl)ccc1Cl)C1CCC1 | 21 | -5% | -26% | 20% | 17%
Cc1c(C(=O)N/N=C/c2c(O)ccc3ccccc23)nnn1-c1nonc1N | -98* | -11% | ? | ? | ?
C=C(C)C(=O)/C=C/C=C/c1ccccc1 | . | . | -87%[14.2 µM] | . | .
O=C1C=CC(=O)N1CCNc1ncc(C(F)(F)F)cc1Cl | -96* | 32µM* | ? | ? | ?
COc1cccc(C(=O)NCC2Cc3cccc(-c4ncccn4)c3O2)c1OC (stereo unspecified) | . | -11% | . | . | .
Cc1cc(C)cc(OCC(=O)NCC2CCCO2)c1 (stereo unspecified) | -65* | . | 5% | 8% | 7%
O=C(/C=C/c1cccc([N+](=O)[O-])c1)c1cccs1 | -90* | -90% | ? | ? | ?
COc1ccc(-c2ccc(=O)n(Cc3cccc([N+](=O)[O-])c3)n2)cc1 | -38 | ? | . | 11µM* | .
O=C1C=C(c2c(O)ccc3ccccc23)c2ccccc2C1=O | -97* | 22µM* | ? | ? | 6.3µM*
O=C(c1cccc(F)c1)N1CCN(c2cc(N3CCCCC3)c(F)cc2[N+](=O)[O-])CC1 | -74* | 6% | ? | 3% | -29%
CCOc1cc(C2Nc3ccccc3NC3=C2C(=O)CC(C)(C)C3)ccc1O (stereo unspecified) | 41 | 6% | . | -9% | .
COc1ccc(O)c(/C=N/Nc2nc(C)cc(-c3ccccc3)n2)c1 | -26 | -19% | ? | 4µM* | 2%
COC(=O)c1cc(=O)nc(NN=Cc2ccccc2)s1 | 18 | . | . | . | .
OCC[n+]1ccc(/C=C/c2c[nH]c3ccccc23)cc1 | -99* | -10% | -34% | 3.5µM* | ?
CC(C)Oc1ccc(N2CC(C(=O)NC3=NCCS3)CC2=O)cc1 (stereo unspecified) | 9 | -4% | . | 8% | .
CN(C)CCSc1nc(O)c(-c2ccccc2)c(=O)n1-c1ccccc1 | -2 | -10% | 1% | 13% | 1%
COc1ccc(-c2noc(-c3ccc(NCc4ccco4)c([N+](=O)[O-])c3)n2)cc1OC | 0 | -7% | -17%[46.1 µM] | . | -7%[46.1 µM]
O=C(CN1CCCC1)Nc1nc(-c2ccc3c(c2)CCN3C(=O)c2ccccc2F)cs1 | . | 3% | ? | 10µM* | ?
Cc1cc(C)c(NC(=O)CSc2nc3ccccc3c3nc(-c4ccccc4)nn23)c(C)c1 | 13 | -5% | . | . | 6%[46.1 µM]
COc1ccc(OC)c(-c2csc(NC(=O)Cc3cc(OC)c(OC)c(OC)c3)n2)c1 | -37 | ? | ? | 11µM* | -11%
COc1cccc(CNC(=O)c2c(OC)cc(=O)n3c2CCN(C(=O)c2cc(F)cc(F)c2)CC3)c1 | . | 6% | . | . | .
CCN(CC)C(=O)CSc1nc2cc(OC)c(OC)cc2c(=O)n1Cc1ccc(Cl)cc1 | -78* | -13% | ? | ? | ?
COCc1ccc(CN2CCC(C(=O)Nc3cccc(-c4cccc(Cl)c4)c3)CC2)o1 | 42 | ? | ? | 10µM* | ?
O=C(Nc1ccc(Br)cc1)c1ccc(F)c(S(=O)(=O)N2CCCc3ccccc32)c1 | -99* | ? | . | . | ?
SMILES | HCMV inh | FMDV antiviral | MARV entry inh | HCV inh | Lassa entry inh
CCCC(=O)Nc1ccc(Cl)c(NC(=O)CC)c1 | 2 | -7% | ? | -13% | 0%
O=C(C[n+]1ccc(C(=O)c2ccccc2)cc1)Nc1ccc(C(F)(F)F)cc1 | -4 | -6% | ? | 2µM* | 15%[46.1 µM]
COc1ccc(OCC(=O)Nc2ccc(C(=O)OCc3cc(=O)n4nc(C)sc4n3)cc2)cc1 | -28 | 10µM* | . | . | 2%[46.1 µM]
C/C(=N\Nc1nc(C)cc(-c2ccccc2)n1)c1ccc(F)cc1 | -26 | -1% | . | ? | .
CCS(=O)(=O)N1CCc2cc(C(=O)Nc3ccc(OC)cc3OC)ccc21 | -4 | -28% | ? | . | 7%[46.1 µM]
CC(=O)Nc1cccc(NC(=O)CSc2ncc(C(=O)Nc3ccccc3)c(=O)n2C)c1 | 10 | ? | ? | 11µM* | -3%
COC(=O)c1ccc(CN2C(=O)[C@]3(OCCC=C[C@@H]3C)c3c(Br)cccc32)cc1 | . | . | -7%[14.2 µM] | . | .
COc1ccc(Nc2c3c(nc4ccc(NC(=O)c5cc(Cl)ccc5OC)cc24)CCCC3)cc1OC | -108* | 32µM* | ? | . | ?
O=C(O)CN(c1ccc(F)cc1)S(=O)(=O)c1ccc2c(c1)OCCO2 | -29 | 15% | -5% | 2% | -2%
Cn1c(Cc2ccccc2)nc2cnc(Nc3cccc(C(F)(F)F)c3)cc21 | 14 | . | . | . | .
Cc1ccc(OCC(=O)N(c2ccc(C)cc2)S(=O)(=O)c2ccc(Cl)cc2)cc1 | -7 | -9% | . | . | -21%[46.1 µM]
CC(C)Nc1nc(-c2cccnc2)nc(-c2ccc(Cl)cc2)c1C#N | ? | -12% | -11%[46.1 µM] | -10% | 12%[46.1 µM]
CCCNC(=O)Cn1c(=O)c2cccn2c2cccnc21 | -81* | -1% | . | . | 7%[46.1 µM]
Cc1cc(C)c(CN2CCN(C(=O)Cn3ccc(N)nc3=O)CC2)c(C)c1 | 35 | -19% | . | -38% | .
CCCN(CCC)C(=O)CC(c1ccccc1)c1ccc(C)cc1O (stereo unspecified) | -70* | -20% | ? | . | 28%[14.3 µM]
COC1CCCCC1C1CCN(C(=O)c2ccco2)CC1 (stereo unspecified) | . | . | -4%[14.2 µM] | . | .
Cc1ccc(OCC(=O)Nc2ccc3c(c2)nc(CCN2CCN(c4ccccn4)CC2)n3C)cc1 | -77* | 3.5µM* | . | . | .
Cc1ccc(/C=N/NC(=O)c2ccccc2OCc2ccc(F)cc2)o1 | ? | -33% | -20% | 10µM* | 2%
CCN(CC)C1CCN(C(=O)c2cnn(-c3nccc(-c4ccccc4OC)n3)c2-c2ccco2)C1 (stereo unspecified) | . | 6% | . | . | .
FC(F)(F)c1cc(-c2ccccc2)nc(-n2cc(Cl)cn2)n1 | -60* | ? | . | ? | .
Cc1ccccc1NC(C)C(=O)N/N=C/c1ccccc1OCc1cccc(Br)c1 (stereo unspecified) | 55 | 0% | ? | ? | ?
CN(C)C(=O)c1cnc(-c2ccccc2)nc1-c1ccccc1 | -62* | -13% | ? | -9% | -2%
Nc1ncnc2c1ncn2C1OC(CO)C2OC21 (stereo unspecified) | -12 | 1% | . | . | .
CC(C)N1CCC(C)(C(=O)Nc2cccc3c2CCCC3)C1 (stereo unspecified) | 11 | -16% | . | . | .
